The list is not random: actives were taken first. Their share in the collection is about 8%.
FMDV inh = antivirals against foot and mouth disease virus | FMDV antiviral cell-based qHTS | Potency, µM (doses to about 57.9 µM), for inactives: at the top dose activity change, negative = inhibition, most hits filed as inhibitors | hit rate 1.2% among 410,000 | AID 1159524; calls by dose curve; tested in HEK293T cells; also: read-out not given here; potency is read from the fitted curve at half-maximal effect; % is scaled to controls: 0 for no effect and ±100 for the full control effect; nearly all actives have a fitted effect of over 45% in size
MARV entry inh = blocks Marburg virus binding to or entry into cells; Marburg virus pseudotyped entry inhibition, cell reporter; Potency, µM (titrated, usually from 37.8 µM), without a hit: top-dose activity change, negative = inhibition, usual class: inhibitors; hit rate 1.8% among 300,000; calls by dose curve; tested in HEK293 cells; also: potency is read from the fitted curve at half-maximal effect; % is scaled to controls: 0 for no effect and ±100 for the full control effect
LASV entry inh = blocks Lassa virus binding to or entry into cells; Lassa virus pseudotype entry inhibition, cell reporter; Potency, µM (highest dose often 37.9 µM), without a hit: top-dose activity change, negative = inhibition, hits mostly inhibitors; hit rate 1.2% among 300,000; calls by dose curve; tested in HEK293 cells; also: potency is read from the fitted curve at half-maximal effect; % is scaled to controls: 0 for no effect and ±100 for the full control effect; nearly all actives have a fitted effect of over 50% in size
HCMV inh = blocks human cytomegalovirus replication; HFF cells, HCMV-luciferase reporter, 72 h; hits give low values; activity change, negative = inhibition, % at 57.5 µM; hit rate 4.5% among 410,000; in the data active = activity change below about -60%; inconclusive = no clear call, values can overlap the other calls; inactive = above about -39%; also: % is scaled to controls: 0 for no effect and ±100 for the full control effect
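Cell-based, HFFs, 1000 cells/well, 16 h 37C; cpds in DMSO + HCMV-luc, MOI 1 PFU/cell; 72 h 37C; OneGlo luminescence after 5 min RT; norm. to buffer vs Salinomycin 10uM.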
HCV inh = HCV inhibition. AID 651820. Potency, µM (series often up to 41.8 µM), for the others: at the top dose activity change, negative = inhibition, usual class: inhibitors. hit rate 3.4% among 340,000. Huh7.5.1 HCVcc-Cre infection, luciferase reporter, 44 h; active = well fitted inhibition curve with a large enough effect; inconclusive = small, poorly fitted or top-dose-only effect, or another doubt; inactive = no such curve, though single readings can be large or run the other way; also: potency is read from the fitted curve at half-maximal effect; % is scaled to controls: 0 for no effect and ±100 for the full control effect
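Luciferase read-out (15 sec integration) after a 15 min room-temperature substrate step quantifies HCVcc-Cre infection. Cells, 1,000 per well, had compound added 4 h post-plating, then virus at ~0.5 moi, and were cultured 44 h.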
SARS PLP yeast = SARS-CoV PLP inhibition in yeast; hit rate 0.19% among 330,000; Potency, µM (titrated, usually from 32.9 µM), inactives show at the highest dose activity, positive = growth rescue, most hits filed as activators; AID 485353; S. cerevisiae expressing SARS-CoV PLpro, growth rescue; calls by dose curve; also: potency is read from the fitted curve at half-maximal effect; 0% is about no effect; nearly all actives have a fitted effect of over 55% in size
* marks the source's active call; other numbers are inactive results; ? = inconclusive; . = no result given; [ ] = remark or other dose.

SMILES | FMDV inh | MARV entry inh | LASV entry inh | HCMV inh | HCV inh | SARS PLP yeast
c1ccc2c(c1)c1ccccc1n1c(-c3ccc4c(c3)OCO4)nnc21 | 25µM* | 4% | 2% | 14 | ? | 6%
O=C(NC12CC3CC(CC(C3)C1)C2)N1CCN(c2ccccc2)CC1 | 6% | -9%[46.1 µM] | 0%[46.1 µM] | -3 | -3% | -5%
COc1cccc(C2(CSc3nnc(-c4cc(OC)c(OC)c(OC)c4)o3)OCCO2)c1 | ? | -16% | 11µM* | -22 | ? | 1%
Cc1cc(C)cc(N2CCn3c2nc2c3c(=O)n(Cc3ccc(Cl)cc3)c(=O)n2C)c1 | -1% | . | -4%[46.1 µM] | 14 | . | .
O=C(CCCn1c(=O)c2ccccc2n(Cc2cccc(Cl)c2)c1=O)NCCc1ccc(Cl)cc1 | -19% | ? | ? | -8 | . | .
c1ccc2c(c1)[IH]c1ccccc1-2 | ? | . | . | -100* | 0.028µM* | .
CC(=O)Nc1ccc(S(=O)(=O)N[C@@H](C)C(=O)OCC(=O)Nc2ccc3c(c2)OCCO3)cc1 | -9% | . | . | 22 | 9% | .
COc1ccccc1CC(=O)Nc1nc(-c2ccc(F)c(F)c2)cs1 | -28% | ? | ? | -20 | 10µM* | 1%
COc1ccccc1-c1nc(C#N)c(N2CCC(Cc3ccccc3)CC2)o1 | ? | -5% | ? | -3 | ? | 1%
COc1cccc(N=Nc2ccc3cccnc3c2O)c1 | 35% | . | . | -100* | 2µM* | -9%
O=C(N/N=C/c1ccccc1[N+](=O)[O-])c1ccc2c(c1)OCCO2 | ? | 2.5µM* | 1.4µM* | -28 | ? | 1%
Cn1c(CCN2CCCCC2)nc2cc(NC(=O)COc3ccc(Cl)cc3)ccc21 | -15% | . | . | -70* | ? | 2%
O=C(COC(=O)C1CCN(S(=O)(=O)c2ccccc2)CC1)NC(=O)c1ccc(OC(F)F)cc1 | -8% | 0% | -12% | 73 | -1% | 8%
COc1cc(NC(=S)NCCc2ccc(S(N)(=O)=O)cc2)c(OC)cc1Cl | 2% | . | . | -61* | -21% | 0%
CCCSc1nnc(-c2cccc(S(=O)(=O)N(C)C)c2)n1-c1cc(OC)ccc1OC | 16% | -3% | -5% | -62* | -10% | -8%
Cc1cccc2cc(CN(Cc3cccs3)C3(c4nnnn4C4CCCC4)CCCC3)c(=O)[nH]c12 | -22% | -2% | ? | -70* | 15% | 2%
COc1ccc(-n2cc(-c3ccccc3)[n+]3c2CCCCC3)cc1 | ? | ? | ? | -90* | ? | 2%
C/C(=N\Nc1ccc(Cl)cc1)c1ccccn1 | 54% | ? | 107%[14.3 µM] | 41 | . | -24%
CCCC(=O)Oc1c(Sc2ccc(C)cc2)c(C)nn1-c1ccccc1 | -9% | ? | 19%[46.1 µM] | -7 | . | .
N#Cc1cn(Cc2ccncc2)c(=O)[nH]c1=O | -4% | 3%[46.1 µM] | 9%[46.1 µM] | -30 | 9% | 0%
CCOc1ccc(CCNC(=O)CCc2c(C)nc3c(c(C)nn3-c3ccc(C)c(C)c3)c2C)cc1 | -16% | 7%[46.1 µM] | 7%[46.1 µM] | 11 | . | .
COc1ccc(CCNC(=O)CCc2c(C)c3cc4c(C)coc4c(C)c3oc2=O)cc1OC | -11% | 12%[46.1 µM] | ? | -18 | . | .
Cc1ccc(CSCC(=O)NCc2ccco2)cc1 | 4% | -11% | 1.4µM* | -30 | 1% | 2%
CCN1CCN(c2ccc(S(=O)(=O)N3CCCCC3)cc2NC(=O)c2ccccc2)CC1 | -5% | -6% | -7%[46.1 µM] | 27 | 9% | 1%
CCCN(CC(=O)Nc1ccccc1C)C(=O)C1CCN(S(=O)(=O)c2ccc(C)c(C)c2)CC1 | -16% | . | . | -61* | . | .
CCC(=Nc1cccc(C(F)(F)F)c1)c1c(O)n(C)c(=O)n(C)c1=O | -31% | 1%[46.1 µM] | -8% | 24 | 10% | 3%
COc1ccccc1OCCCOc1ccc([N+](=O)[O-])cc1Cl | -5% | ? | 19% | -15 | 22µM* | -10%
Cc1ccc(C)c2[nH]c(=O)c(CCNC(=O)CCc3ccccc3)cc12 | -2% | . | . | -76* | 0% | 9%
COc1ccc(/C=C/C(=O)c2ccc(OC)cc2OC)c(OC)c1 | 2% | . | . | -76* | ? | -4%
O=C(CSc1nnnn1C1CC1)Nc1cccc(S(=O)(=O)N2CCCC2)c1 | -1% | ? | -4% | -75* | -22% | -1%
